In all, about 190,000 compounds went through this assay and about 4,100 (2.2%) were called active. The sample holds actives, similar compounds and a random draw of the others, so the mix is not that of the screen.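 The calls were made as follows: active = thallium flux slope and its plate-corrected score both differing from the plate sample mean at a set confidence after two filtering rounds, in either direction; inactive = the rest.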

The values below come from PubChem BioAssay AID1456 (Vanderbilt High Throughput Screening Facility, 2008).

Solute carrier family 12 member 5 (Homo sapiens), sequence (Q9H2X9 whole entry, looked up): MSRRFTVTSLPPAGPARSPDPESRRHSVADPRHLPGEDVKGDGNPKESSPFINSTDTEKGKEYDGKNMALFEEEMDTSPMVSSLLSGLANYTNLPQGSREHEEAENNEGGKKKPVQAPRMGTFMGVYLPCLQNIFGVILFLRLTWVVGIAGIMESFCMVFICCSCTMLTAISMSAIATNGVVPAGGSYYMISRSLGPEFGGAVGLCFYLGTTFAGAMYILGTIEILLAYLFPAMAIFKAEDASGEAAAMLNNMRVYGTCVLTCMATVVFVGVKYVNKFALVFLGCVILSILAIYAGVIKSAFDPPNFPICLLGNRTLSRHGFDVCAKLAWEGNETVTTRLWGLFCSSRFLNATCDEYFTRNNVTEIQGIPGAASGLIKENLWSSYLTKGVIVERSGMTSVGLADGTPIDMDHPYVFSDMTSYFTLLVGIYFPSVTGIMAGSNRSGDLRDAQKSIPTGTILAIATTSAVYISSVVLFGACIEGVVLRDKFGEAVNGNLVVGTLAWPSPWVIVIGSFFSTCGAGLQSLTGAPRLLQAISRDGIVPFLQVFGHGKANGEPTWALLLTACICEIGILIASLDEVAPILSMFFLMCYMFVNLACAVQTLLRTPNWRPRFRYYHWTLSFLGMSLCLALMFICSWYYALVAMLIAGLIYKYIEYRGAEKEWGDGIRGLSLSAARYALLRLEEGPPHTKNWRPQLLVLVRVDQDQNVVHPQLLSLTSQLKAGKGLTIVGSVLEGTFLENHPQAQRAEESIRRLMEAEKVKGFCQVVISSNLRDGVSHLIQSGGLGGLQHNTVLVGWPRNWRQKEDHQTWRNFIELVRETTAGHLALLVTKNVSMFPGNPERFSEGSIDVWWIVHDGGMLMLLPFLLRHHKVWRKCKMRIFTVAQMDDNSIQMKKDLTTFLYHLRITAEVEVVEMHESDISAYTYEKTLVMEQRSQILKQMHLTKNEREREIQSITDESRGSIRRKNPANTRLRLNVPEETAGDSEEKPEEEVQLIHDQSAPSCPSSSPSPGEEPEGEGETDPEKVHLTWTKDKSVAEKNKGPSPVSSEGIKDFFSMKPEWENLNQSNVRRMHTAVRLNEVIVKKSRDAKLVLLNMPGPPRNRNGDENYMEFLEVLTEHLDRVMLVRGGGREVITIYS

The experiment has as its target Solute carrier family 12 member 5 (Homo sapiens) (UniProt Q9H2X9). Kind of experiment: modulation of human KCC2 ion transport – cell-based, HEK293 KCC2, FluoZin-2 fluorescence, MLSMR, primary screen (AID 1456).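 Also: slope of fluorescence scaled to starting intensity during 10 to 20 s after thallium.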 The conditions noted are these: KCC2 cells, thallium flux FluoZin-2 fluorescence; at 10 µM.
Take `Cc1cc(C)n(CC(C)NCc2c(C(=O)N3CCOCC3)nc3c(C)cccn23)n1` (centres undefined): the B-score of Tl+ flux slope (higher = more flux/activation; lower = inhibition) was 0.104 (inactive).
With `CCOC(=O)c1cc2cc(-c3c(C(=O)OCC)oc4cc(O)cc(O)c4c3=O)ccc2o1`, the B-score of Tl+ flux slope (higher = more flux/activation; lower = inhibition) is -1.36 (inactive).
For the molecule `CCCc1nc2c(C)cc(-c3nc4ccccc4n3C)cc2n1Cc1ccc(-c2ccccc2C(=O)O)cc1`, the B-score of Tl+ flux slope (higher = more flux/activation; lower = inhibition) was -4.55 (active).
Turning to `S=c1[nH]nc(-c2ccco2)n1/N=C/c1ccc(Br)s1`, the B-score of Tl+ flux slope (higher = more flux/activation; lower = inhibition) was 12.6 (active).
Turning to `O=C(NCCCn1ccnc1)C(=O)NCC1OCCN1S(=O)(=O)c1cc(F)ccc1F` (centres undefined), the B-score of Tl+ flux slope (higher = more flux/activation; lower = inhibition) was -0.0662 (inactive).
Turning to `O=C(NCc1ccc(F)cc1)C1CCC(CNc2c(N3CCOCC3)c(=O)c2=O)CC1` (centres undefined), the B-score of Tl+ flux slope (higher = more flux/activation; lower = inhibition) is 1.21 (inactive).
On to `O=C(Cn1nnc(N2CCCCC2)n1)c1ccc(Cl)c(Cl)c1`, for which the B-score of Tl+ flux slope (higher = more flux/activation; lower = inhibition) is -0.13 (inactive).
The value for `CC(C)(C)NC(=O)NC(=O)COC(=O)Cc1ccc(Cl)cc1Cl` was 0.383 (inactive); that for `O=[N+]([O-])c1ccc2c(c1)C(O)n1nc(-c3ccccc3)nc1S2` (centres undefined) was 0.824 (inactive); that for `CS(=O)(=O)c1sc(C(=O)NC(=S)Nc2ccc(OC(F)(F)F)cc2)c2c1C=CCC2` was 6.79 (active).
For the molecule `Cc1c(NC(=O)CSc2cccc3cccnc23)c(=O)n(-c2ccccc2)n1C`, the B-score of Tl+ flux slope (higher = more flux/activation; lower = inhibition) was 4.92 (active).
For `Cc1cc2[nH]ncc2cc1NC(=S)NC(=O)c1ccccc1`, the B-score of Tl+ flux slope (higher = more flux/activation; lower = inhibition) was 0.179 (inactive).
`S=c1[nH]nc(-c2ccco2)n1/N=C/c1ccccc1`: the B-score of Tl+ flux slope (higher = more flux/activation; lower = inhibition) is 4.67 (inactive).
The value for `Cc1cc2cc(CN(Cc3cccs3)Cc3nnnn3CC3CCCO3)c(=O)[nH]c2cc1C` (centres undefined) was -1.28 (inactive).
With `Cc1ccc(C(=O)N/N=C\c2cc(Br)c(Br)o2)cn1`, the B-score of Tl+ flux slope (higher = more flux/activation; lower = inhibition) was 1.86 (inactive).
In the case of `CSc1sc(C(=O)NC(=O)NCc2cccnc2)c(C)c1-c1ccon1`, the B-score of Tl+ flux slope (higher = more flux/activation; lower = inhibition) was -1.42 (inactive).
Turning to `CC(C)c1ccc2c(c1)c(SC(C)(C)C)c(CC(C)(C)C(=O)O)n2Cc1ccc(Cl)cc1`, the B-score of Tl+ flux slope (higher = more flux/activation; lower = inhibition) is 6.52 (active).
As to `CCCCn1c(=S)[nH]c2ncccc2c1=O`, the B-score of Tl+ flux slope (higher = more flux/activation; lower = inhibition) is 49.5 (active).
On to `Cc1onc(-c2ccccc2)c1C(=O)N1CCOCC1`, for which the B-score of Tl+ flux slope (higher = more flux/activation; lower = inhibition) is 0.00257 (inactive).
For the molecule `CC(=O)/C(=N\Nc1ccc(Cl)cc1Cl)Sc1cccc2cccnc12`, the B-score of Tl+ flux slope (higher = more flux/activation; lower = inhibition) is 20.6 (active).
As to `CCc1ccc(NC(=O)N[C@H](C(=O)O)C(C)CC)cc1` (some centres undefined), the B-score of Tl+ flux slope (higher = more flux/activation; lower = inhibition) is 1.5 (inactive).
Regarding `O=C(/C=C/c1cccc([N+](=O)[O-])c1)NCCSCc1ccco1`, the B-score of Tl+ flux slope (higher = more flux/activation; lower = inhibition) is 0.313 (inactive).
`COc1ccc(C(=O)N/N=C2\CCS(=O)(=O)c3ccc(F)cc32)cc1OC`: the B-score of Tl+ flux slope (higher = more flux/activation; lower = inhibition) is 0.15 (inactive).
The value for `COc1ccc(CNC(=O)CCn2cccc2)cc1` was 7.58 (active); that for `COc1ccc(OC)c2sc(NC(=O)C3COc4ccccc4O3)nc12` (centres undefined) was -1.33 (inactive).
In the case of `CCN1CCN(C(=O)CCN2C(=O)c3ccccc3C2=O)CC1`, the B-score of Tl+ flux slope (higher = more flux/activation; lower = inhibition) was 0.322 (inactive).
The value for `O=C(NNC(=O)C1C2CCC(C2)C1C(=O)O)c1ccc(Cl)cc1` (centres undefined) was -1.3 (inactive); that for `c1ccc(-c2nnc3n2NC(c2ccc4c(c2)OCO4)S3)cc1` (centres undefined) was 17.9 (active); that for `O=S(=O)(c1cccc(-c2nnc3n2CCCCC3)c1)N1CCOCC1` was -1.09 (inactive).
The value for `Fc1ccccc1/C=N/n1c(-c2cccnc2)n[nH]c1=S` was -0.286 (inactive).
For the molecule `O=C(c1cc(COc2c(F)cccc2F)on1)N1CCSCC1`, the B-score of Tl+ flux slope (higher = more flux/activation; lower = inhibition) was -0.926 (inactive).
With `CC(=O)NCc1ccc(S(=O)(=O)NC2CCN(Cc3ccccc3)CC2)cc1`, the B-score of Tl+ flux slope (higher = more flux/activation; lower = inhibition) was -1.54 (inactive).
With `O=C(Nc1ccc(C(=O)O)cc1)/C(=C/c1ccc([N+](=O)[O-])cc1)NC(=O)c1ccccc1`, the B-score of Tl+ flux slope (higher = more flux/activation; lower = inhibition) is -0.11 (inactive).
The value for `COc1ccc2[nH]c3ccc(OC)cc3c2c1` was 0.0914 (inactive); that for `Cc1cccc(-n2c(=O)c3c(C)c(C)sc3n(CC(N)=O)c2=O)c1` was 0.771 (inactive); that for `COc1ccc(Cl)cc1NC(=O)CCN1CCOCC1` was -0.478 (inactive).
On to `Cc1nc(C(=O)N2CCCC(C(=O)c3ccc(Cl)cc3)C2)cs1` (centres undefined), for which the B-score of Tl+ flux slope (higher = more flux/activation; lower = inhibition) is -0.00258 (inactive).
The value for `COC(=O)c1cccnc1NC(=S)NC(C)C` was 37.7 (active).
The value for `S=c1[nH]nc(COc2ccccc2)n1-c1ccccc1` was 0.195 (inactive); that for `Cn1nnc(NC(=S)NC(=O)c2ccccc2)n1` was 0.462 (inactive); that for `c1ccc2[nH]c(-c3nc4ccccc4[nH]3)nc2c1` was 0.179 (inactive).
In the case of `O=C(CCn1c(=S)[nH]c2ccccc2c1=O)NCCCN1CCCC1=O`, the B-score of Tl+ flux slope (higher = more flux/activation; lower = inhibition) was -0.0162 (inactive).
The value for `C=CCNC(=O)CSc1nc2scc(-c3ccco3)c2c(=O)n1CC=C` was -0.677 (inactive); that for `CCCCC(CC)CNC(=O)CCCCn1c(=O)[nH]c2ccsc2c1=O` (centres undefined) was -0.707 (inactive); that for `Cc1ccc(NC(=O)Nc2cc(-c3ccccc3)nn2C)cc1Cl` was 0.308 (inactive).
For `O=C(c1cn(-c2ccccc2)nc1-c1cc2ccccc2oc1=O)N1CCOCC1`, the B-score of Tl+ flux slope (higher = more flux/activation; lower = inhibition) is -0.172 (inactive).
As to `c1ccc2c(NC3C4CC5CC(C4)CC3C5)nc(N3CCOCC3)nc2c1` (centres undefined), the B-score of Tl+ flux slope (higher = more flux/activation; lower = inhibition) was -0.0419 (inactive).
For `NNC(=O)c1cccc(COCC(F)(F)C(F)F)c1`, the B-score of Tl+ flux slope (higher = more flux/activation; lower = inhibition) is -0.618 (inactive).
Turning to `O=C(NCc1cccnc1)C(=O)Nc1nc(-c2ccccc2)cs1`, the B-score of Tl+ flux slope (higher = more flux/activation; lower = inhibition) was -0.384 (inactive).
